RECQ1 inh-1: blocks DNA unwinding by human RECQ1. RECQ1 DNA unwinding, red fluorescence kinetic read. Potency, µM (top dose mostly 57.3 µM), for inactives: at the highest dose activity, negative = inhibition, most hits filed as inhibitors. 240,000 compounds, 0.54% hits. AID 2549;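 also: plate controls were vehicle for no effect and no enzyme for full effect; nearly all actives have a fitted effect of over 30% in size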
Target sequence (P46063 whole entry, looked up): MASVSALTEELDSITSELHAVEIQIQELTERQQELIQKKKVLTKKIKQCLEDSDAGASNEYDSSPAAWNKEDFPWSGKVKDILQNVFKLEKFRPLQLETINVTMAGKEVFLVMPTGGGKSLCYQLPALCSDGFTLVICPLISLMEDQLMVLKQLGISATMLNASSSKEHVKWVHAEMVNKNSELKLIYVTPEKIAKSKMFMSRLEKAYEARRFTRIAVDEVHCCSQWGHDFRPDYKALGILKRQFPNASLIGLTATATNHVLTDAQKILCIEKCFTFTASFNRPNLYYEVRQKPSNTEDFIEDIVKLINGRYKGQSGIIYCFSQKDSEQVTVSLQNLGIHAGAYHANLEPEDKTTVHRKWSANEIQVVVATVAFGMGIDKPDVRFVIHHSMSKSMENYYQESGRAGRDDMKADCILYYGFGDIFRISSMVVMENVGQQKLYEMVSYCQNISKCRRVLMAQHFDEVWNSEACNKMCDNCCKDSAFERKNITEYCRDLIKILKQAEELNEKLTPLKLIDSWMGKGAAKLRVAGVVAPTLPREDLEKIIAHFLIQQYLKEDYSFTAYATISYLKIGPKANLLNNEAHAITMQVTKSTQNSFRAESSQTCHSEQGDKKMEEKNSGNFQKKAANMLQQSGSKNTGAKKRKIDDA
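50 nM RECQ1T1 preincubated 15 min with compound in Tris pH 8.0 buffer with MgCl2, DTT, Tween-20 and 2.5 ug/ml poly(dI-dC); started with 200 nM TAMRA/BHQ-2 forked duplex and 2 mM ATP. Unwinding read as fluorescence (525/598 nm), two reads 2 h apart.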
APEX1 inh: blocks human APE1 abasic DNA cleavage; 350,000 compounds, 0.35% hits; AID 2517; P27695; recombinant APE1, TAMRA/BHQ-2 abasic DNA cleavage fluorescence; Potency, µM (titrated, usually from 65.8 µM), inactives show top-dose activity change, negative = inhibition, hits mostly inhibitors;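 also: plate controls were vehicle for no effect and reference inhibitor for full effect; nearly all actives have a fitted effect of over 55% in size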
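Compound pre-exposure to 0.75 nM APE1, 15 min at ambient temperature. Reaction initiated with 50 nM TAMRA/BHQ-2 THF substrate, read immediately in kinetic mode, 525 nm excitation, 598 nm emission.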
KDM4E inh: blocks human JMJD2E demethylase activity | Potency, µM (highest dose often 57.1 µM), for the others: at the top dose activity change, negative = inhibition, hits mostly inhibitors | B2RXH2 | 230,000 compounds, 1.6% hits | AID 2147 | JMJD2E catalytic domain, FDH-coupled NADH fluorescence (FDH is formaldehyde dehydrogenase);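 also: 0% = wells with enzyme and -100% = buffer wells without enzyme; nearly all actives have a fitted effect of over 50% in size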
BLM inh-1: blocks DNA unwinding by human BLM helicase | 350,000 compounds, 0.2% hits | recombinant BLM DNA unwinding, fluorescence dequenching | Potency, µM (top dose mostly 56.1 µM), for the others: top-dose activity change, negative = inhibition, actives largely listed as inhibitors | P54132;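 also: plate controls were vehicle for no effect and no enzyme for full effect; nearly all actives have a fitted effect of over 35% in size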
PKM2 act: activators of human pyruvate kinase M2; P14618; purified PKM2, Kinase-Glo ATP luminescence, activation; response scale: 0% is enzyme alone, no compound; Potency, µM (series often up to 57.5 µM), for inactives: at the highest dose activation, most hits filed as activators; 260,000 compounds, 0.34% hits; AID 1631; also: nearly all actives have a fitted effect of over 55% in size
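Purified hPK-M2 (>95%) run at intermediate activity with 0.1 mM ADP and 0.5 mM PEP in 50 mM imidazole pH 7.2, KCl, MgCl2; 1 h room temperature. ATP formed read by Kinase-Glo luminescence; normalized to uninhibited and no-enzyme controls.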
BLM inh-2: confirmation of inhibitors of human Bloom syndrome helicase BLM; shares compounds with BLM inh-1; BLM DNA unwinding, fluorescence quenching, biochemical; Potency, µM, for the others: max response, negative = inhibition, actives largely listed as inhibitors; 220 compounds, 40% hits; AID 2585;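 also: strand separation dequenches TAMRA so unwinding raises red fluorescence; series mostly up to about 69 µM; nearly all actives have a fitted effect of over 45% in size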
RECQ1 inh conf: confirmation of human RECQ1 helicase inhibitors; shares compounds with RECQ1 inh-1; RECQ1 helicase DNA unwinding, fluorescence; Potency, µM (series often up to 229 µM), without a hit: at the top dose activity change, negative = inhibition, actives largely listed as inhibitors; 610 compounds, 28% hits; also: nearly all actives have a fitted effect of over 45% in size
RECQ1 ADP FP: ADP displacement flagged in RECQ1 inhibitor counter-screen; shares compounds with RECQ1 inh-1; ADP fluorescence polarization displacement counterscreen; Potency, µM (top dose mostly 228 µM), for the others: at the highest dose activity change, negative = inhibition, hits mostly inhibitors; 530 compounds, 27% hits; AID 2711; also: nearly all actives have a fitted effect of over 45% in size
RECQ1 inh-2: confirmation of human RECQ1 helicase inhibitors; shares compounds with RECQ1 inh-1; recombinant RECQ1 DNA unwinding, red fluorescence; Potency, µM (top dose mostly 119 µM), for inactives: at the top dose activity, negative = inhibition, hits mostly inhibitors; 1,100 compounds, 15% hits; AID 504841; also: nearly all actives have a fitted effect of over 50% in size
The depositor's hits bear a star; i = inactive; ? = inconclusive; / = not tested or not shown; [ ] = dose if it differs, or a comment. The entries come from a sample that favours hits as a whole. Unless noted, calls follow the shape of the dose curve; as a rule, active = well fitted curve in the direction sought with a large enough effect; inconclusive = small, poorly fitted or top-dose-only effect, or another doubt; inactive = no such curve, though single readings can be large; an effect the other way counts as inactive or inconclusive. Unless noted, % is scaled to controls: 0 for no effect and ±100 for the full control effect; potency is read from the fitted curve at half-maximal effect.

SMILES | RECQ1 inh-1 | APEX1 inh | KDM4E inh | BLM inh-1 | PKM2 act | RECQ1 inh conf | RECQ1 ADP FP | RECQ1 inh-2 | others
CCCCNC(=O)c1c(N)n(CCCOC)c2nc3ccccc3nc12 | ? | -10% | ? | ? | 1% | / | / | -11%
CC[C@H](C)[C@H](NC(=O)[C@H](CO)NC(=O)[C@H](CC(N)=O)NC(=O)[C@H](CC(C)C)NC(=O)[C@H](Cc1ccc(O)cc1)NC(=O)[C@H](CCCCN)NC(=O)[C@H](CCCCN)NC(=O)[C@@H](NC(=O)[C@H](C)NC(=O)[C@H](CCSC)NC(=O)[C@H](CCC(N)=O)NC(=O)[C@H](CCCCN)NC(=O)[C@H](CCCNC(=N)N)NC(=O)[C@H](CC(C)C)NC(=O)[C@H](CCCNC(=N)N)NC(=O)[C@@H](NC(=O)[C@H](Cc1ccc(O)cc1)NC(=O)[C@H](CC(N)=O)NC(=O)[C@H](CC(=O)O)NC(=O)[C@@H](NC(=O)[C@H](Cc1ccccc1)NC(=O)[C@@H](NC(=O)[C@H](C)NC(=O)[C@H](CC(=O)O)NC(=O)[C@H](CO)NC(=O)[C@@H](N)Cc1cnc[nH]1)C(C)C)[C@@H](C)O)[C@@H](C)O)C(C)C)C(=O)N[C@@H](CC(C)C)C(=O)N[C@@H](CC(N)=O)C(N)=O | -1% | 14% | / | 8% | / | / | / | /
COc1cc2c(cc1OC)C(c1c(O)n(CCc3ccccc3)c(=S)[nH]c1=O)NCC2 (stereo unspecified) | ? | 0% | ? | -6% | 0% | / | / | ?
Nc1c(Cl)c(Cl)nc(C(=O)O)c1Cl | -1% | -2% | / | / | / | / | / | /
O=C(O)CCn1cc(C=C2C(=O)NC(=O)NC2=O)c(-c2cc3ccccc3oc2=O)n1 | 21% | -8% | ? | 3% | 0% | 15% | -3% | /
CCC(C=C[C@@H]1OC(=O)C=C[C@H]1C)=C[C@H](C)CC=CC(C)=C[C@@H](C)C(=O)[C@@H](C)[C@H](O)[C@@H](C)CC(C)=CC(=O)O | ? | ? | / | ? | / | / | / | 1.3µM*
Cc1ccc(/C=C2\C(=O)NC(=S)N(c3cccc(F)c3)C2=O)o1 | / | -6% | / | -11% | -2%[11.5 µM] | / | / | /
O=C1C(=O)c2ccccc2-c2ccccc21 | ? | ? | ? | 20µM* | 7% | / | / | 10µM*
N#C/C(=C\c1ccc(O)c(O)c1)C(=O)NCCCNC(=O)/C(C#N)=C/c1ccc(O)c(O)c1 | 0.45µM* | 0.63µM* | 3.5µM* | / | / | 0.51µM* | / | / | BLM inh-2=27µM*
COc1cccc(-c2nn(Cc3ccccc3)cc2C(=O)O)c1 | / | 86% | / | -1% | 1% | / | / | /
CCC(CO)NC(=O)C1C=C2c3cccc4[nH]cc(c34)CC2N(C)C1 (stereo unspecified) | -7% | 1% | ? | -15% | -2% | / | / | /
CCn1c(O)c(C=NCc2cccs2)c(=O)[nH]c1=O | -4% | 2% | 0% | 1% | 9% | / | / | /
CC(C)=CCCN1CCC(NC(=O)C(O)(c2ccccc2)C2CCCC2)CC1 (stereo unspecified) | 3% | -3% | / | 3% | / | / | / | /
O=C(O)c1cccc2nc3ccccc3nc12 | -10% | 18% | -15% | -10% | -1% | / | / | /
N#CC(C#N)=Cc1ccc([N+](=O)[O-])c(O)c1 | ? | -3% | ? | -7% | / | / | / | /
O=c1[nH]c(=S)n(CCC2=CCCCC2)c(O)c1C=NCCCn1ccnc1 | ? | 16% | 8% | -8% | -1% | / | / | -19%
CN(C(=O)Cc1ccc(Cl)c(Cl)c1)[C@H](CN1CCCC1)c1cccc(N=C=S)c1 | ? | -8% | -3% | 7% | / | / | / | /
[O-][Cl+2]([O-])O | -4% | -2% | / | / | / | / | / | /
ClC(Cl)c1ccccc1 | 6% | 2% | / | / | / | / | / | /
CCCCC(CC)COC(=O)c1ccc(C(=O)OCC(CC)CCCC)c(C(=O)OCC(CC)CCCC)c1 (stereo unspecified) | -3% | 5% | / | / | / | / | / | /
C=C1C(=O)O[C@@H]2C[C@@H](C)[C@@H]3C=CC(=O)[C@@]3(C)[C@@H](OC(=O)CC(=O)O[C@H]3[C@@H]4C(=C)C(=O)O[C@@H]4C[C@@H](C)[C@@H]4C=CC(=O)[C@]43C)[C@H]12 | 25µM* | -11% | -9% | 22µM* | 15% | 14µM* | -4%[91.9 µM] | /
O=C(O)c1ccc(-c2ccc3cc(C45CC6CC(CC(C6)C4)C5)c(O)cc3c2)cc1 | 20µM* | -10% | / | -1% | / | 100µM* | 112µM* | ?
CNc1ccc2oc(C[C@H]3O[C@@]4(CC[C@H]3C)O[C@H]([C@H](C)C(=O)c3ccc[nH]3)[C@H](C)C[C@H]4C)nc2c1C(=O)O | ? | -6% | ? | -27% | -3% | / | / | -11%
CC(C)C[C@H]1C(=O)N2CCC[C@H]2[C@]2(O)O[C@](NC(=O)[C@@H]3C=C4c5cccc6[nH]cc(c56)C[C@H]4N(C)C3)(C(C)C)C(=O)N12 | / | 12% | / | / | / | / | / | /
O=C(O)c1ccccc1-c1nc2ccccc2n1-c1ccccc1 | 11µM* | 3% | 9% | 0% | 4% | 40µM* | / | 1.8µM*
SMILES | RECQ1 inh-1 | APEX1 inh | KDM4E inh | BLM inh-1 | PKM2 act | RECQ1 inh conf | RECQ1 ADP FP | RECQ1 inh-2 | others
Cn1c(O)c(/C=N/NC(=O)c2ccncc2)c(=O)[nH]c1=S | 3.2µM* | ? | ? | -3% | 1% | ? | 34%[91.9 µM] | 32µM*
BrCCBr | -2% | 1% | / | / | / | / | / | /
COC(=O)c1cncn1C(C)c1ccccc1 (stereo unspecified) | -4% | 4% | -4% | 2% | 15% | / | / | /
CC(Oc1ccc(Cl)cc1Cl)C(=O)Nc1ccc(S(=O)(=O)Nc2cnc3ccccc3n2)cc1 (stereo unspecified) | 18µM* | -10% | ? | -23% | 2% | -9%[114 µM] | 9%[91.9 µM] | ?
O=C1C=CC(=O)C(Cl)=C1 | 20µM* | 28µM* | / | -16% | / | ? | 16µM* | /
CC(C)CCNC(=O)c1c(N)n(Cc2ccc3c(c2)OCO3)c2nc3ccccc3nc12 | ? | 5% | ? | -27% | -1% | / | / | -18%
CCCCC/C=C\C/C=C\C/C=C\C/C=C\CCCC(=O)NCc1ccoc1 | 11µM* | ? | / | ? | / | / | / | ?
CC(C)CNC(=O)c1c(N)n(Cc2ccc3c(c2)OCO3)c2nc3ccccc3nc12 | i | -2% | ? | 10µM* | 4% | / | / | / | BLM inh-2=-8%
COc1ccc2c(c1)c(C(=O)O)c(C)n2CC(C)C | i | -4% | -13% | -1% | 3% | / | / | /
C=CC(C)(C)c1c2c(c(O)c3c(=O)c4ccc(O)c(O)c4oc13)C=CC(C)(C)O2 | -18% | 3% | ? | -14% | / | / | / | /
Nc1ccc2ccccc2c1 | -3% | -8% | / | / | / | / | / | /
C[C@]12CC[C@@H]3c4ccc(OC(=O)N(CCCl)CCCl)cc4CC[C@H]3[C@@H]1CC[C@@H]2O | / | / | / | 14µM* | / | ? | / | / | BLM inh-2=30µM*
CN1C[C@H](C(=O)N[C@]2(C)O[C@@]3(O)[C@@H]4CCCN4C(=O)[C@H](Cc4ccccc4)N3C2=O)C=C2c3cccc4[nH]cc(c34)C[C@H]21 | ? | ? | / | -12% | / | ? | 7.1µM* | /
c1cncc(C2CCCCN2)c1 (stereo unspecified) | -17% | 3% | 7% | -1% | 1% | / | / | /

Compound activity: PubChem BioAssay, National Center for Advancing Translational Sciences (NCATS)
